Compound activity: PubChem BioAssay, National Center for Advancing Translational Sciences (NCATS)
Rows were chosen to be rich in hits. Some 21% of all compounds tested hit in one or more screens of this group.
Sm TGR block – S. mansoni TGR enzyme inhibition. Q962Y6. purified TGR, DTNB reduction, TNB absorbance 405 nm. Potency, µM (doses to about 114 µM), without a hit: at the highest dose activity change, negative = inhibition, most hits filed as inhibitors. 360,000 tested, 3% active. AID 485364; note: potency is the fitted concentration of half-maximal effect; % is set by controls: 0 for no effect and ±100 for the full control effect; nearly all actives have a fitted effect of over 60% in size
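First, TGR (20 nM dispensed) and NADPH were mixed with compound. Second, a 15 min room-temperature incubation followed. Third, further NADPH and then DTNB were added to start the reaction. Finally, TNB absorbance was monitored kinetically.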
Pf growth 48h – P. falciparum growth inhibition at 48 hours (one generation); AID 504832; 310,000 tested, 5.9% active; Potency, µM (series often up to 28.7 µM), inactives show at the top dose activity change, negative = inhibition, actives largely listed as inhibitors; P. falciparum luciferase growth in erythrocytes, 48 h; note: potency is the fitted concentration of half-maximal effect; % is set by controls: 0 for no effect and ±100 for the full control effect
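Parasite viability was followed by luminescence of a genomically integrated firefly luciferase. Cultures held 0.1% parasitemia at 2% hematocrit (final), incubated under 5% CO2 at 37 C.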
NS1 inh – blocks influenza NS1 protein function; 270,000 tested, 0.4% active; Potency, µM (top dose mostly 46.1 µM), for the others: at the highest dose activity, positive = more growth; calls by dose curve; note: potency is the fitted concentration of half-maximal effect; actives are rising curves; nearly all actives have a fitted effect of over 50% in size
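Recovery from NS1-induced slow growth read by OD600 in budding yeast switched to galactose assay medium (pH 6.0, -URA) at 1:100 dilution. Compound 23 nl per well; the matching strain lacking NS1 serves as control.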
Shiga toxin inh – blocks Shiga toxin action in Vero cells; Vero cells, Shiga toxin protein synthesis inhibition reporter; inhibition, % at 38.7 µM; 290,000 tested, 9.2% active; AID 2315; in the data active = inhibition mostly above about 28%, no sharp cut-off; inactive = mostly below about 43%; note: 0% is about no effect
Pf growth 96h – P. falciparum growth inhibition at 96 hour, primary screen for plastid delayed-death inhibitors; 320,000 tested, 6.9% active; AID 504834; P. falciparum luciferase reporter growth, 96 h; Potency, µM (top dose mostly 28.7 µM), for inactives: at the highest dose activity change, negative = inhibition, most hits filed as inhibitors; note: potency is the fitted concentration of half-maximal effect; % is set by controls: 0 for no effect and ±100 for the full control effect
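Two parasite generations (96 h, 37 C, 5% CO2) of compound exposure in infected erythrocytes (0.05% parasitemia, 2% hematocrit). Luciferase-reporter P. falciparum; decreased luminescence indicates inhibited growth, aimed at apicoplast-acting delayed death.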
CHX counter – counter-screen hit for Shiga toxin inhibitors, cycloheximide; cell reporter, cycloheximide protein synthesis inhibition counterscreen; max response, %; 300,000 tested, 12% active; AID 2314; in the data active = max response mostly above about 13%, no sharp cut-off; inactive = mostly below about 14%; note: read at 38.3 µM for the half of the compounds with a filed dose; 0% is about no effect
Active calls of the source: *; i = inactive; ? = inconclusive; · = not tested or not shown; [ ] = another dose, or the depositor's remark. Unless noted, calls come from the whole dose curve; as a rule, active = well fitted curve in the direction sought with a large enough effect; inconclusive = small, poorly fitted or top-dose-only effect, or another doubt; inactive = no such curve, though single readings can be large; an effect the other way counts as inactive or inconclusive.

SMILES	Sm TGR block	Pf growth 48h	NS1 inh	Shiga toxin inh	Pf growth 96h	CHX counter
c1ccc(SC(Sc2ccccc2)c2ccc3c(c2)OCO3)cc1	·	·	-12.7%	·	·	·
COc1cc(NC(=O)C(CC(C)C)NS(=O)(=O)c2ccc3c(c2)CCN3C(C)=O)cc(OC)c1 (stereo not given)	-1.0%	·	·	·	·	·
O=c1cc(-c2ccc(O)cc2)oc2cc(O)cc(O)c12	·	·	-3.1%	·	·	·
O=C(Nc1ccc(F)cc1F)c1noc2c1CCC2	?	?	-1.1%	58.8*	37.4%	34.9*
COc1ccc(S(=O)(=O)NCCc2nnc3ccc(SCC(=O)Nc4cc(C)cc(C)c4)nn23)cc1	-6.7%	·	·	·	·	·
Cc1ccc(OCCCC(=O)NCc2ccco2)c(C)c1	-30.2%	4.15µM*	-6.1%	4.4	11.0%	3.5
CC(C)C(C(=O)O)N1C(=O)/C(=C/C=C/c2ccco2)SC1=S (stereo not given)	11.2µM*	74.7%	15.2%	9.6	?	-3.9
COc1ccc(Cc2nc3ccc(C(=O)NCC(C)(C)OC)cc3o2)cc1	-3.5%	-13.1%	-13.4%	96.0*	102.7%	34.0*
Clc1ccc(CN2C3=NCCN3c3ccccc32)cc1	7.6%	?	1.9%	-15.0	·	-3.2
CC(C)C(NC(=O)c1ccc(C(C)(C)C)cc1)C(=O)O (stereo not given)	29.2%	20.9%	12.2%	11.3	3.3%	-1.0
O=C(NCc1ccc(F)cc1)c1noc2c1CCCCC2	1.8%	31.4%	-16.9%	31.9	?	20.8*
C=CCn1c(SC(C)C(=O)c2c(N)n(C)c(=O)n(C)c2=O)nnc1-c1ccoc1C (stereo not given)	1.3%	11.7µM*	·	·	8.28µM*	·
S=C(NCc1ccccc1)Nc1ccc2cn[nH]c2c1	39.8µM*	10.1%	0.8%	26.4	-10.8%	1.8
CCCCCC/C=C1\CC(C(=O)OCC)Oc2ccccc21 (stereo not given) (tested in a mixture with another compound)	·	·	·	i	·	2.6
Cc1cc(C)c2nc(NC(=O)c3ccc(S(=O)(=O)N4CCC(C)CC4)cc3)sc2c1	2.8%	·	·	·	·	·
CCCCN(C)CCCNC(=O)C1(O)c2ccccc2NC(=O)N1c1ccc(Cl)cc1 (stereo not given)	-17.6%	3.1%[0.00184 µM]	2.3%	-4.2	4.15µM*	-2.5
COc1ccc(CCn2c(C)cc(C(=O)CN3C(=O)C(=O)N(C4CCCC4)C3=O)c2C)cc1OC	1.4%	9.28µM*	·	·	?	·
Cc1cccc2c1cnn2C(=O)CCC(=O)N1CCC(C)CC1	-1.3%	-2.2%	-30.2%	11.7	-27.0%	7.4
COc1ccc(S(=O)(=O)N2CCCCCC2)cc1C(=O)N(CC(C)C)C1CCS(=O)(=O)C1 (stereo not given)	-0.5%	?	·	·	-8.0%	·
CCCn1nc([N+](=O)[O-])c(C(C#N)c2nc3ccccc3o2)c(Cl)c1=O (stereo not given)	2.24µM*	-19.0%	-35.7%	10.3	-22.6%	17.5
O=C(Nc1ccccc1F)c1cnc(N2CCCCC2)c2ccccc12	-3.0%	·	·	·	·	·
COc1cc(OC)c(OC)cc1CNCCSc1nnnn1C	·	19.9%	-59.2%	11.6	?	0.8
Cc1ccccc1C(=O)OCCN1CCOCC1	5.2%	8.7%	11.7%	-2.2	8.28µM*	23.4*
CN1/C(=C\C(=O)COC(=O)c2ccc(O)cc2)C(C)(C)c2ccccc21	-28.3%	0.6%	-1.8%	4.6	?	-2.3
COc1ccc(-n2c(Cc3cccn3C)nnc2SCC(=O)Nc2ccccc2)cc1	?	11.7µM*	5.7%	-2.9	?	-1.5
SMILES	Sm TGR block	Pf growth 48h	NS1 inh	Shiga toxin inh	Pf growth 96h	CHX counter
COC(=O)C1C2C=CC3(CN(Cc4ccco4)C(=O)C13)O2 (stereo not given)	28.2µM*	21.7%	6.1%	-3.7	?	-1.5
COc1ccc(C(=O)CC(=O)c2ccc(C(C)(C)C)cc2)cc1	·	75.1%	·	·	2.6%	·
CC(C)(C)c1ccc(C(=O)Nc2ccccc2C(=O)NCCN2CCOCC2)cc1	-1.8%	12.2%	-15.8%	35.5	-13.8%	13.1*
Cc1nc2cc(-c3cccc(F)c3)nn2c(N2CCOCC2)c1C	·	·	-3.2%	·	·	·
CC1CC(C)C[N+](=C2C=C(N3CCCC3)CC(C)(C)C2)C1 (stereo not given)	-2.3%	0.37µM*	·	-6.8	?	-1.4
CC(C)CCNC(=O)C12CN(Cc3ccccc3)CC1C(c1ccc([N+](=O)[O-])cc1)=NO2 (stereo not given)	-4.8%	?	4.0%	-3.2	?	3.7
O=C(Nc1cccc(Cl)c1N1CCCC1)c1cc2ccccc2o1	5.1%	-2.2%	-40.1%	28.8*	1.31µM*	27.9*
COC(=O)c1c(CSc2cccc(C)c2)noc1C(=O)NCc1ccco1	-21.6%	2.62µM*	-8.1%	23.3	48.1%	21.5*
